Pf growth 96h: P. falciparum growth inhibition at 96 hours; actives 6.9% (n = 320,000); Potency, µM (doses to about 28.7 µM), without a hit: at the highest dose activity change, negative = inhibition, most hits filed as inhibitors; AID 504834; P. falciparum luciferase reporter growth, 96 h; further: potency means the concentration at half of the fitted maximal effect; on the % scale 0 is the no-effect control and ±100 the full control effect
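Delayed-death screen, second-generation endpoint: infected erythrocytes, 2% hematocrit, 0.05% parasitemia final; 96 hours at 37 C, 5% CO2; luciferase detection reagent; luminescence decrease equals reduced growth.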
Pf growth 48h: P. falciparum growth inhibition at 48 hours (one generation) | Potency, µM (titrated, usually from 28.7 µM), inactives show at the top dose activity change, negative = inhibition, usual class: inhibitors | actives 5.9% (n = 310,000) | AID 504832 | P. falciparum luciferase growth in erythrocytes, 48 h; further: potency means the concentration at half of the fitted maximal effect; on the % scale 0 is the no-effect control and ±100 the full control effect
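Firefly luciferase activity from engineered P. falciparum reports growth; inhibitors lower the luminescent signal. Cultures contained 2% hematocrit erythrocytes at 0.1% final parasitemia.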
Cycloheximide cs: affects cycloheximide protein synthesis inhibition readout, counter-screen; actives 12% (n = 300,000); max response, %; cell reporter, cycloheximide protein synthesis inhibition counterscreen; in the data active means max response mostly above about 13%, no sharp cut-off; inactive means mostly below about 14%; further: read at 38.3 µM for the half of the compounds with a filed dose; 0% is about no effect
Shiga toxin inh: inhibitors of Shiga toxin in Vero cells | inhibition, % at 38.7 µM | actives 9.2% (n = 290,000) | Vero cells, Shiga toxin protein synthesis inhibition reporter; in the data active means inhibition mostly above about 28%, no sharp cut-off; inactive means mostly below about 43%; further: 0% is about no effect
NS1 function inh: influenza NS1 inhibition | Potency, µM (titrated, usually from 46.1 µM), for the others: at the highest dose activity, positive = more growth | actives 0.4% (n = 270,000) | AID 2326; calls by dose curve; further: potency means the concentration at half of the fitted maximal effect; actives are rising curves; nearly all actives have a fitted effect of over 50% in size
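Growth recovery, yeast-based: influenza A NS1 expressed in S. cerevisiae causes slow growth, and suppressors are detected by OD600. The parent strain without NS1 is used as positive control.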
Numbers without * were called inactive; ? = inconclusive; · = no result shown. Sampled rows, rich in hits. Any-hit rate of the full collection: about 21%. Unless noted, the call rests on the fitted dose curve; in most records, active means well fitted inhibition curve with a large enough effect; inconclusive means small, poorly fitted or top-dose-only effect, or another doubt; inactive means no such curve, though single readings can be large or run the other way.

SMILES	Pf growth 96h	Pf growth 48h	Cycloheximide cs	Shiga toxin inh	NS1 function inh
COC(=O)COc1ccc(S(=O)(=O)NCc2ccc3c(c2)OCO3)cc1C	0.0%	5.1%	0.9	-7.9	-14.5%
CCCCN=C(C)c1c(O)c2ccccc2oc1=O	62.2%	94.9%	32.0*	64.6	-229.1%
Cc1ccc(C(=O)NCCC(=O)NCc2ccco2)cc1	10.4µM*	28.0%	-2.5	-5.0	-3.4%
Cc1nc(C(C)N(C)Cc2nc(-c3ccc4c(c3)OCO4)no2)c(C)s1 (centres undefined)	1.1%	23.7%	50.6*	44.7	-11.4%
O=C1Cc2ccccc2N1c1ccccc1	·	·	-1.7	-7.3	11.4%
O=S1(=O)CC(O)C(Nc2ccc(Cl)cc2)C1 (centres undefined)	3.7µM*	9.9%	0.8	-4.6	-1.5%
O=C(CNC(=O)c1ccc(Br)cc1)NCc1cccnc1	23.0%	24.6%	-6.1	-14.2	10.6%
O=C(NCc1ccncc1)C(=O)Nc1nc2ccccc2s1	202.2%	38.9%	41.8*	52.0*	-4.0%
NS(=O)(=O)c1cccc(NC(=O)CCCC2CCCCC2)c1	27.8%	11.2%	13.8	59.7*	8.0%
CC(OC(=O)c1ccc(F)cc1)C(=O)Nc1nc(-c2cccc([N+](=O)[O-])c2)cs1 (centres undefined)	54.9%	18.2%	1.0	-13.8	-1.8%
CCC(C)N=Cc1c(NCc2ccco2)nc2c(C)cccn2c1=O (centres undefined)	-1.1%	21.5%	2.6	-13.2	-9.9%
O=c1cc(CN2CCN(S(=O)(=O)c3ccc4ccccc4c3)CC2)nc2sccn12	16.8%	14.5%	-8.0	-8.9	·
CC(NC(=O)Cn1cc2c(n1)CCCCC2)c1ccccc1 (centres undefined)	-28.5%	-20.3%	-2.2	-1.4	0.2%
O=C(O)/C=C\C(=O)Nc1ccccn1	·	·	·	·	-6.9%
Cc1ccc(S(=O)(=O)CCc2ccncc2)cc1	173.4%	-1.3%	5.3	-4.2	-0.5%
O=C(NNC(=S)Nc1ccccc1)c1cccc(Br)c1	109.4%	·	26.2*	32.9	-15.3%
O=C(c1cc2c(s1)-c1ccccc1OC2)N1CCCC1	65.4%	·	10.9	26.5	-219.3%
CN(CC(=O)Oc1ccc(-c2nnco2)cc1)S(=O)(=O)c1ccc(F)cc1	18.4%	2.7%	·	·	·
Cc1ccc(S(=O)(=O)N2CCN(C(=O)c3ccc(Br)o3)CC2)c(C)c1	?	6.57µM*	-0.6	-5.5	-11.5%
CCOc1ccc(OCCCC(=O)Nc2nc3ccccc3[nH]2)cc1	-5.8%	22.1%	12.0	-20.1	·
COC(=O)c1ccc(C(=O)OC)c(-n2c(=O)c3ccccc3c3ccccc3c2=O)c1	38.9%	14.4%	3.4	13.0	12.4%
Cn1c(=S)[nH]c2[nH]c(=O)cnc2c1=O	29.6%	17.5%	-2.2	-5.9	18.7%
Cn1c(=O)c2c(nc(Br)n2Cc2ccccc2Cl)n(C)c1=O	?	-0.3%	-0.6	-8.6	0.6%
O=C(c1ccoc1)N1CCC2(CC1)Oc1ccc(F)cc1C(=O)C21CC(c2ccccc2)=NO1 (centres undefined)	11.7µM*	?	1.2	-8.6	-2.1%
CCn1c(COc2ccc(OC)cc2)nc2ccccc21	4.65µM*	56.9%	50.5*	80.0*	-46.7%
SMILES	Pf growth 96h	Pf growth 48h	Cycloheximide cs	Shiga toxin inh	NS1 function inh
CC(=O)Oc1ccc(C)cc1-n1nc2ccccc2n1	-10.7%	205.2%	60.5*	130.9*	-20.6%
Cc1ccc(OC(=O)c2cccc(S(=O)(=O)N(C)C)c2)c(-n2nc3ccccc3n2)c1	220.0%	·	63.8*	72.6*	17.0%
CCN(CC)S(=O)(=O)c1ccc2nc(NC(=O)c3cccs3)sc2c1	·	14.0%	48.0*	64.8*	3.3%
CCN1CCN(CC(=O)Nc2ccc(S(=O)(=O)N3C(C)CCCC3C)cc2)CC1 (centres undefined)	-23.1%	39.0%	-5.4	-14.1	3.9%
O=C(c1ccco1)N1CCN=C1SCc1c(F)cccc1Cl	0.0%	-0.6%	1.9	25.9	-1.9%
CC1(C)CC(NC(=O)C2CCC(=O)N(C3CC3)C2)CC(C)(C)C1 (centres undefined)	8.28µM*	8.3%	-1.2	-1.8	15.8%
Cc1ccc(C)c(N2CCN(C(=O)Cn3c(=O)[nH]c4ccsc4c3=O)CC2)c1	-1.0%	·	0.2	10.2	-4.3%
Cc1ccc(CNC(=O)CCC(=O)c2cccs2)cc1	21.5%	·	-1.9	-1.7	1.3%
O=C(NC(=S)Nc1cccc(NC(=O)c2ccccc2Cl)c1)c1cccs1	?	38.0%	15.3*	9.5	10.6%
CCC1(c2ccccc2)NC(=S)N(c2ccc(C)c(C)c2)N1 (centres undefined)	11.9%	24.5%	39.7*	36.0*	2.0%
Cc1cc(SCC(=O)c2ccccc2)nc2ccccc12	·	·	·	·	-7.2%
Cc1ccc(C(=O)CCC2CCCCC2=O)cc1 (centres undefined)	139.8%	·	33.1*	101.5*	5.7%
CCCCCCCCCCCCCCCC[n+]1ccc(/C=N/O)cc1	1.17µM*	2.33µM*	-1.8	-10.0	-1.0%
COc1ccc(/C=N/NC(=O)c2cccc([N+](=O)[O-])c2)cc1OC	-24.6%	8.0%	1.0	17.4	5.3%
Cc1cccc(CN2CCC(CNC(=O)Cn3ncc4c([nH]c5ccccc54)c3=O)CC2)c1	?	?	-6.6	8.9	0.4%
COc1ccc(NC(=O)CC2C(=O)N(c3ccc(Cl)cc3)C(=S)N2NC(=O)c2cccc(F)c2)cc1 (centres undefined)	54.8%	19.7%	16.4*	13.0	-8.8%
Cc1ccc(Cn2ccc(NC(=O)c3nn(C)cc3Cl)n2)cc1	181.9%	141.9%	38.5*	91.6*	-83.8%
O=C(NC1CCOc2ccccc21)c1ccccn1 (centres undefined)	3.6%	1.5%	-2.7	-10.9	-1.8%
COc1ccc(C(=O)NCC(=O)OCc2nc(N)nc(Nc3ccccc3C)n2)cc1	?	-28.7%	·	·	·
COc1cccc(CNC(=O)C23CN(Cc4ccccc4)CC2C(c2ccc([N+](=O)[O-])cc2)=NO3)c1 (centres undefined)	14.7µM*	?	-2.5	-13.3	-19.3%
CCOC(=O)N/N=C1\CCS(=O)(=O)c2ccc(Cl)cc21	-22.7%	-2.4%	-2.1	9.4	3.2%

Compound activity: PubChem, National Center for Advancing Translational Sciences (NCATS)
